In all, about 33,000 sequences were measured (“E-score (-0.5 to 0.5)”: median about -0.035, highest 2% from about 0.35 on). This is one part of a sample in which the highest values are shown more often than they occur.
Molecular target: T1, Pdr3 (UniProt P33200)
T1 sequence: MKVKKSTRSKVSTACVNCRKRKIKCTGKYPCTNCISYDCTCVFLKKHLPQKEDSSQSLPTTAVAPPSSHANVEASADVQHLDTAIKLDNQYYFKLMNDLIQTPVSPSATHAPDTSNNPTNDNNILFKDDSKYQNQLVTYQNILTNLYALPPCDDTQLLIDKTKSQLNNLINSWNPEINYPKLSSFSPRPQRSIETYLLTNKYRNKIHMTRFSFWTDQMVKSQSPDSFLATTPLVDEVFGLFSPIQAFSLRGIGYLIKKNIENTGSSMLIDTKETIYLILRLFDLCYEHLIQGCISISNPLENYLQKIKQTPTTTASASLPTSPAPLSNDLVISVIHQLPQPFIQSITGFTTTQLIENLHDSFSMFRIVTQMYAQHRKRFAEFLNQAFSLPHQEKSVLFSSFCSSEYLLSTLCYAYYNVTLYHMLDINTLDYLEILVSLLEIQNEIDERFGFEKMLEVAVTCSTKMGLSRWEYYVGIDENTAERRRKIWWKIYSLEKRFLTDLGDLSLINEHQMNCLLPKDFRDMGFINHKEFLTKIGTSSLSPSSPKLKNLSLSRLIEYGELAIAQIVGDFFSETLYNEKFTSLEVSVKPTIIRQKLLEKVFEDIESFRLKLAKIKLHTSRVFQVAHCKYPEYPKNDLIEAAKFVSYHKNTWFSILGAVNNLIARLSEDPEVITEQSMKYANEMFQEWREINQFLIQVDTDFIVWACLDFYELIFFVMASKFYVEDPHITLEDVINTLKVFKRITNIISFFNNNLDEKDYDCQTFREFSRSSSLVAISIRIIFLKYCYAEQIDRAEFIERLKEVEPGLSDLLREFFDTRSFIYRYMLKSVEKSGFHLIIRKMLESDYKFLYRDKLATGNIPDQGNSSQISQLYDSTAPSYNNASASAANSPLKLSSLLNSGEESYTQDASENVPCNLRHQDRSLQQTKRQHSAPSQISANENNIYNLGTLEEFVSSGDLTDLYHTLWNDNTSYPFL
Assay: PBM E-score (8-mer binding enrichment) (E-score (-0.5 to 0.5)); higher = stronger / more preferred TF binding
Conditions: protein concentration: 200 nM; construct: GST-full length
In short: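 Yeast transcription factors, full-length or as DNA-binding domains, were expressed with a GST tag using PURExpress in vitro transcription/translation. At about 100-200 nM they were applied to universal all-10-mer Agilent arrays, double-stranded by primer extension on fresh or once-stripped slides. Fluorescent anti-GST detected bound protein, and masliner normalised the scans. E-scores for ungapped eight-base words, pooled with reverse complements, came from the Universal PBM Analysis Suite.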

Sequence	PBM E-score
ACGTCTAT	-0.168
TCCTACAA	0.00772
CTAGCATC	-0.172
CCGGGGGA	0.311
GAGTGCTA	-0.0621
ACAACGGT	-0.0457
GACGTCTC	-0.145
AATACCCC	0.188
CCGGAGAA	0.385
CTGAACTC	-0.215
ACGGACAC	0.321
ATCCGGTA	0.168
ATTACCGG	0.243
AGCCGTAT	0.0899
CGGACCCC	0.198
GCGCCCCC	-0.146
ATCTGGGG	-0.109
ATTCCGTG	0.467
TCGGATAA	0.307
AAGGAACA	-0.129
ACGCAAGT	-0.255
GGTTCTTA	-0.0791
ACGGTGAA	-0.0181
AGCGAGCA	-0.189
CTTCACAC	-0.201
GCGAGAGA	-0.148

Sequence	PBM E-score
GATCGGGC	0.142
ACCCCCGG	0.17
TCGGAACA	0.483
ATCGCATC	0.121
CTGCCGCC	-0.0369
ACGCTCCG	0.315
CCTGGAAG	-0.203
AAGTGTGT	-0.187
ATTCCGGC	0.448
CGAAAGCC	-0.105
GAGACCGA	0.0506
CAGGGCTA	-0.258
TAAACGTA	-0.137
AGTAAAAT	-0.11
CGGCGCCG	0.463
CTGCGGGC	0.218
ATGCGCGG	0.355
CAGACGGG	0.103
CGCAAGAG	0.0334
TAAGCGTA	-0.311
GATCCGGA	0.437
CATCGGAC	0.143
GAGGCGAA	0.0545
CTCGGAAG	0.39
ACGCGGTC	0.181
TTCGGCAA	-0.0284

Sequence	PBM E-score
ATCAAAGC	0.0706
AGCGGGAC	0.185
AGATCGGC	0.134
GTGGCGGA	0.271
CGTCGACC	0.0668
TTACCGAA	0.105
GGTCCGCA	0.28
CTGCGGTA	-0.0102
GCACGGAC	0.356
CCGGAAGG	0.421
CATTGCAC	-0.0987
AACCGGCA	0.158
CACCCGCA	0.115
ATGCGGAC	0.134
CATCCGGC	0.295
CAATCCGG	0.394
ATTCCGCA	0.379
GTCCGGGA	0.353
GCCCGGAA	0.459
ATTAAGAG	-0.0729
AGCGAACG	-0.134
GCAGGATA	-0.0657
CCCTTCCA	-0.00559
GACAAACC	-0.0403
AGAACGGA	0.316
AGCCGCGG	0.485

Sequence	PBM E-score
CCACGGGG	0.335
CGCGGGAC	0.444
CGCCTTGC	-0.0202
AAGCAAAG	-0.213
ACGTACGA	-0.133
GTCCCGGA	0.394
GCCGGCGA	0.36
CCACCTTA	-0.0834
ACTTCCTG	-0.121
AACGCAAT	0.115
ACTTCCCA	-0.0401
CATTCCGA	0.421
CATCCGGG	0.261
AGAGCATC	-0.0714
AGCGTGGG	-0.253
CACGGACG	0.324
ACTTCCCG	0.291
CCTAACTA	-0.0709
CACGCGTG	0.283
CGGGGACC	0.291
ACAGTTCT	0.082
CCCGGAGG	0.165
ATCAGCGA	-0.0101
CACGGAAG	0.386
CGCGGAAG	0.454
TCCGTCGA	0.39

Sequence	PBM E-score
CCACGGAA	0.484
AGCAGCAC	-0.129
CTCAGAAC	-0.135
CTTCGGAA	0.438
CGGAAGGA	0.396
CGGGGAGA	0.28
AAGCCCGG	0.379
ACGCGCAC	-0.111
AGGCAACG	0.00606
AAGCGATC	0.0113
GCGTGGAA	0.0102
TGGAACCA	0.188
CACCCGCG	0.42
GTGCCGGA	0.369
AAAAGATC	-0.0361
ACTCCGTG	0.282
CTCGCGGC	0.171
AATCCGGG	0.354
AGCGGAAG	0.341
CGCCGTCC	0.115
GGGGAATA	0.121
CGCGGTCA	0.307
CGAACTTA	0.0051
GTGGTGGA	-0.0783
GCCGCATA	0.237
CAAACGGG	0.184

Sequence	PBM E-score
GCTCCGCA	0.178
GGTATTAC	0.225
AGGATATC	-0.0388
ACGGATAA	0.375
ACGATCCC	0.183
AATCCGTG	0.237
GCAGCAAA	-0.103
CGGGATGC	0.311
CCTCGGAC	0.282
CGGGAACG	0.285
CCGTCTAG	0.178
CGTTCCCC	0.146
AGAGGCCG	-0.105
CCGGGTAA	0.397
CCTCCGCG	0.445
CCCGAAAA	0.191
CAATTCCA	0.0797
ACGAGCCG	0.134
AAGAGCCC	-0.00683
CGCCGGGC	0.308
CGTCGTAA	-0.0777
ATCGCGGA	0.282
GCTGTACC	-0.00444
AACTCCGT	0.271
ATCGGCAT	0.175
CGATCGGA	0.196

Sequence	PBM E-score
CGGTCGAA	0.0584
CTGAAATC	0.0707
CGCGGCGA	0.374
CCTACGGA	0.239
ACGTCTCG	-0.0164
TGGCGGAA	0.359
ACTCCGTC	0.206
TAACACGA	0.0333
ACGTCAGG	-0.326
AAAGTCAT	-0.0971
ATTCGGAA	0.415
CGCCGAGA	0.228
AGCCCGCG	0.381
ACCATAGG	-0.229
CGGATCGC	0.279
CCATTCCG	0.425
CCCAACTC	0.16
CACCGGGG	0.0593
GCCGGAAC	0.476
ACAGTGAC	0.0756
CACACCGC	0.166
